Several values for one entry are separate records, joined by “and”; a condition that tells them apart may be missing. Identical values can stand only once. Records with an inconclusive call do not appear. The source holds several records for some structures; these can differ, active in one and inactive in another. Activity calls are given as the source filed them. Rule for the calls, unless noted: active = hit-call score of the fitted dose curve at least 0.9, where 1 is the maximum; inconclusive = response in the unintended direction; inactive = score below 0.9.
Experiments:
[1] = BSK_4H_Eotaxin3: BioMAP Diversity Plus: 4H Assay for Eotaxin 3 Biomarker Activity (AID 2283000; active = hit-call score of the fitted dose curve at least 0.9, where 1 is the maximum; inactive = score below 0.9); settings: primary human endothelial cells (HUVEC); actives raise or lower the signal
In short: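 Human umbilical vein endothelial cells (BSK_4H system) dosed with test chemical; Eotaxin-3 (CCL26) measured by ELISA 24 h after dosing. Bidirectional curve fitting relative to DMSO negative control as baseline.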

[2] = target: human Peroxisome Proliferator-activated Receptor alpha (PPARa), PPARA (gene 5465) (UniProt Q07869); assay: ATG_PPARa_TRANS: Attagene TRANS-FACTORIAL HepG2 Assay for human Peroxisome Proliferator-activated Receptor alpha (PPARa) (AID 2283001);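 for AC50: potency for gain of reporter signal over DMSO so agonist or activator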
In short: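 Transient HepG2 transfection, GAL4-UAS reporters, NR-Gal4 chimeras; 24 h compound exposure. Readout: reporter transcripts by RT-PCR, 6-FAM primer extension, HpaI digest, capillary electrophoresis. Positive direction vs DMSO baseline.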

[3] = target: human Peroxisome Proliferator-activated Receptor delta (PPARd), PPARD (gene 5467) (UniProt Q03181); assay: ATG_PPARd_TRANS: Attagene TRANS-FACTORIAL HepG2 Assay for human Peroxisome Proliferator-activated Receptor delta (PPARd) (AID 2283002)
In short: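 Fluorescence from capillary electrophoresis of labelled RT-PCR reporter fragments gives the signal; DMSO sets baseline. Cells: HepG2 transiently carrying GAL4-UAS reporter units plus chimeric nuclear receptor-Gal4 proteins, exposed to chemicals for 24 h.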

[4] = read-out: Intercellular Adhesion Molecule 1 (ICAM1), ICAM1 (gene 3383); assay: BSK_3C_ICAM1: BioMAP Diversity Plus: 3C Assay for Intercellular Adhesion Molecule 1 (ICAM1) Biomarker Activity (AID 2283003; active = hit-call score of the fitted dose curve at least 0.9, where 1 is the maximum; inactive = score below 0.9); settings: primary human endothelial cells (HUVEC); actives raise or lower the signal
In short: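 Using DMSO as baseline, bidirectional curve fitting was applied to ICAM-1 ELISA signals from HUVEC in the 3C system, measured 24 h after compound addition.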

[5] = target: human Retinoic Acid Receptor beta (RARb), RARB (gene 5915) (UniProt P10826); assay: ATG_RARb_TRANS: Attagene TRANS-FACTORIAL HepG2 Assay for human Retinoic Acid Receptor beta (AID 2283004)
In short: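 Induction of reporter mRNA from a chimeric RARb-Gal4 construct was measured by RT-PCR, FAM labelling, HpaI digestion and capillary electrophoresis. Measurements followed 24 h compound treatment of transiently transfected human HepG2 liver cells, with DMSO as baseline.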

[6] = target: Retinoic acid receptor alpha (Homo sapiens) (UniProt P10276); assay: ATG_RARa_TRANS: Attagene TRANS-FACTORIAL HepG2 Assay for human Retinoic Acid Receptor alpha (RARa) (AID 2283005)
In short: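 HepG2 transiently transfected with multiplex GAL4-UAS reporter units including a human RARa–GAL4 chimera; 24 h compound exposure. Reporter mRNA quantified by RT-PCR, 6-FAM labeling and capillary electrophoresis; gain of signal versus DMSO.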

[7] = BSK_3C_Proliferation: Cell Proliferation Assessment in the BioMAP Diversity Plus: 3C Assay (AID 2283006; active = hit-call score of the fitted dose curve at least 0.9, where 1 is the maximum; inactive = score below 0.9;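 for AC50: potency may reflect either rise or fall in cell number versus DMSO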); settings: primary human endothelial cells (HUVEC)
In short: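 Measured here: sulforhodamine B (0.1%) staining of TCA-fixed sub-confluent umbilical vein endothelial cultures 48 h post-dosing, absorbance 560 nm. DMSO served as negative control and baseline; both signal gain and loss were modelled.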

[8] = target: Peroxisome proliferator-activated receptor gamma (Homo sapiens) (UniProt P37231); assay: ATG_PPARg_TRANS: Attagene TRANS-FACTORIAL HepG2 Assay for human Peroxisome Proliferator-activated Receptor-gamma (PPARg) (AID 2283007)
In short: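 After 24 h of chemical exposure, transfected HepG2 cells carrying PPARγ-Gal4 chimera reporter constructs are lysed for RNA. Reporter transcripts are measured by RT-PCR and capillary electrophoresis with fluorescent labelling, and gain of signal is fitted versus DMSO.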

[9] = target: Nuclear receptor subfamily 1 group I member 2 (Homo sapiens) (UniProt O75469); assay: ATG_PXR_TRANS: Attagene TRANS-FACTORIAL HepG2 Assay for human Pregnane X Receptor (PXR) (AID 2283008)
In short: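 Transactivation by exogenous PXR–GAL4 fusion measured as reporter transcript induction after 24 h compound treatment of transfected human HepG2 cells. Read-out via RT-PCR and capillary electrophoresis of labelled fragments, fitted upward relative to DMSO.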

[10] = target: human Retinoic Acid Receptor gamma (RARg), RARG (gene 5916) (UniProt P13631); assay: ATG_RARg_TRANS: Attagene TRANS-FACTORIAL HepG2 Assay for human Retinoic Acid Receptor gamma (RARg) (AID 2283009)
In short: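 Gain-of-signal relative to DMSO is reported from fluorescent capillary electrophoresis of RT-PCR reporter products. These came from HepG2 cells expressing transfected RARg-GAL4 chimeras with UAS reporters, harvested 24 h after dosing.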

Measured: AC50

Chain of Nuclear receptor subfamily 1 group I member 2 (Homo sapiens) (O75469 whole entry, looked up, the tested form may be a part): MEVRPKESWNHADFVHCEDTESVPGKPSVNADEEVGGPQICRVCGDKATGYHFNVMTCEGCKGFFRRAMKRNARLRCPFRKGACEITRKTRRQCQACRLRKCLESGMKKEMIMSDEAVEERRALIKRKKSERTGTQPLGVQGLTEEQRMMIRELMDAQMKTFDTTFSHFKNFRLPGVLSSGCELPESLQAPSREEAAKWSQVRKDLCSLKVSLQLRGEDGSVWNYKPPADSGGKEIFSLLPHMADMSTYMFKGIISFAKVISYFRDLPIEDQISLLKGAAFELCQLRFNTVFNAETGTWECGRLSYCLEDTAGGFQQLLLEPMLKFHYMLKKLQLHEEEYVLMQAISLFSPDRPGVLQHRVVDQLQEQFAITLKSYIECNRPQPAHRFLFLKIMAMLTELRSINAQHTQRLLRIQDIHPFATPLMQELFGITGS
Chain of human Retinoic Acid Receptor gamma (RARg), RARG (gene 5916) (P13631 whole entry, looked up, the tested form may be a part): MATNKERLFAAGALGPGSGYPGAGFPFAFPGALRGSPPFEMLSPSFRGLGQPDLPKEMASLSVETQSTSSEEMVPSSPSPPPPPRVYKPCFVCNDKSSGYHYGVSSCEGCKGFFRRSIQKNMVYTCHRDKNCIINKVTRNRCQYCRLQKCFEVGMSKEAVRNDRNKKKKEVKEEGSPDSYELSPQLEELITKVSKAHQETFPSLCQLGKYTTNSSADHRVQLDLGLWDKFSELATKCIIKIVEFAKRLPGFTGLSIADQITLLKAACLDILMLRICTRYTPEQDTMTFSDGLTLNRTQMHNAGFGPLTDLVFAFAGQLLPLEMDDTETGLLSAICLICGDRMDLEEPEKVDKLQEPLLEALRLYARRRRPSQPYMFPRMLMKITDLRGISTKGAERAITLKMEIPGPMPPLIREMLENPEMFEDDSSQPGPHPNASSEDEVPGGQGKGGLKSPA
Chain of Retinoic acid receptor alpha (Homo sapiens) (P10276 whole entry, looked up, the tested form may be a part): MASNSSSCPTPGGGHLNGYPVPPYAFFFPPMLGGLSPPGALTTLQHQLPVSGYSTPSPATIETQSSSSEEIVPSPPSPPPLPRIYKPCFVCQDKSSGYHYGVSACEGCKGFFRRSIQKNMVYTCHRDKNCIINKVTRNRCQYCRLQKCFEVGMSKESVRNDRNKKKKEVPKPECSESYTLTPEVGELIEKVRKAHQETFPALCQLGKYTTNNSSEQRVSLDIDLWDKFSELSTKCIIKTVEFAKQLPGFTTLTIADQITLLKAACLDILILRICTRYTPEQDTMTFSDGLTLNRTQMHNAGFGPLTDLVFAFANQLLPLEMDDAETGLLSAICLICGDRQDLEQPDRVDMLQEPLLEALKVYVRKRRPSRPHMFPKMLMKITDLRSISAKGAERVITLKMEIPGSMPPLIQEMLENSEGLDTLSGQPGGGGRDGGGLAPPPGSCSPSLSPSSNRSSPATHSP
Chain of human Retinoic Acid Receptor beta (RARb), RARB (gene 5915) (P10826 whole entry, looked up, the tested form may be a part): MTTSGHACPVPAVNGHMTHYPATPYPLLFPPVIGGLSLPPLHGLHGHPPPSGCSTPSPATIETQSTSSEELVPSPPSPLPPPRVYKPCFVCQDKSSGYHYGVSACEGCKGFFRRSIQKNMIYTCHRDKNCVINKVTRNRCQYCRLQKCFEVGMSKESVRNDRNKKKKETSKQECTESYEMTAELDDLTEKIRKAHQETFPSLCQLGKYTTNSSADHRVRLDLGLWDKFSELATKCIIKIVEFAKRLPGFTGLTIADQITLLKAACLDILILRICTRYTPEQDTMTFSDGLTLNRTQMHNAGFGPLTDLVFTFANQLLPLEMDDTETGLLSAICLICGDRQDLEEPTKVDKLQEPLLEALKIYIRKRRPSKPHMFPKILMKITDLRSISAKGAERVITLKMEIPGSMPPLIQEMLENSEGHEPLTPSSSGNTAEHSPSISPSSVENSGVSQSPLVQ
Chain of human Peroxisome Proliferator-activated Receptor alpha (PPARa), PPARA (gene 5465) (Q07869 whole entry, looked up, the tested form may be a part): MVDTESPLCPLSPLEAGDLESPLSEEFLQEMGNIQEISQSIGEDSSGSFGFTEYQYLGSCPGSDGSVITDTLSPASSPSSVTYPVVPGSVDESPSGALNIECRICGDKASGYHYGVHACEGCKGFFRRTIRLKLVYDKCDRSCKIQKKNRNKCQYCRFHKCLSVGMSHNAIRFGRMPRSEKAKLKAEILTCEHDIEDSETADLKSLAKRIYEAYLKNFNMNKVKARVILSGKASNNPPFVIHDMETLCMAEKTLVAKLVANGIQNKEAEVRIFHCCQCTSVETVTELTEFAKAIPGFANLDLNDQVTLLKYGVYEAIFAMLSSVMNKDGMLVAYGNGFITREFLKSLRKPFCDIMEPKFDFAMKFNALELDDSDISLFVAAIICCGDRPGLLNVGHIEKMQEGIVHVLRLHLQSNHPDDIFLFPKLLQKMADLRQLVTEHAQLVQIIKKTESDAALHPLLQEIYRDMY
Chain of human Peroxisome Proliferator-activated Receptor delta (PPARd), PPARD (gene 5467) (Q03181 whole entry, looked up, the tested form may be a part): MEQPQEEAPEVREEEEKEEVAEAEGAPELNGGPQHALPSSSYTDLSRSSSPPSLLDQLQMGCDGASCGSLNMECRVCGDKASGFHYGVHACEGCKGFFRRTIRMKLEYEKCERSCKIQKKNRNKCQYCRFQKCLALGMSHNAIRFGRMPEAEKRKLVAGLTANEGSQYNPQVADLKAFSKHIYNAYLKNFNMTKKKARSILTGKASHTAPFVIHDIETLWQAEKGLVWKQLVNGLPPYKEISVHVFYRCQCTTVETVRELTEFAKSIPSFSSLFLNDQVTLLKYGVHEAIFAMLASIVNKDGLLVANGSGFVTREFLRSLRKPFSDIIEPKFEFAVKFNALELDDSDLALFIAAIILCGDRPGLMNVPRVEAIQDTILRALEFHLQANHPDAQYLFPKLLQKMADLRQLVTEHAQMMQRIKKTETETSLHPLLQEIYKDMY
Chain of Peroxisome proliferator-activated receptor gamma (Homo sapiens) (P37231 whole entry, looked up, the tested form may be a part): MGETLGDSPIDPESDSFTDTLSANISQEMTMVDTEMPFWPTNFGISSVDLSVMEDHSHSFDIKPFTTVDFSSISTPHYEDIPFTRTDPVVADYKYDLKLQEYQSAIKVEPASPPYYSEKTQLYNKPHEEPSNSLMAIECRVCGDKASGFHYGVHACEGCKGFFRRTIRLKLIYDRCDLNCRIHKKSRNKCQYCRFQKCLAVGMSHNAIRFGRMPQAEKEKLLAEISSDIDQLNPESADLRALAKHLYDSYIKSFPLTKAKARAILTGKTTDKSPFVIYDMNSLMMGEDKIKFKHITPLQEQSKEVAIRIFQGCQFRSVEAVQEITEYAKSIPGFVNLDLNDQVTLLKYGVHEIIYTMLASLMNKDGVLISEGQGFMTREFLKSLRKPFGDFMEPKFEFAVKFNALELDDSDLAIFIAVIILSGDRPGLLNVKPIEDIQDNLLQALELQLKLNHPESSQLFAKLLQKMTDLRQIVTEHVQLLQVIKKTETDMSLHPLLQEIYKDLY

NS(=O)(=O)C(F)(F)C(F)(F)C(F)(F)C(F)(F)C(F)(F)C(F)(F)C(F)(F)C(F)(F)F
active: [1] 30.6 µM and 46.8 µM and 54 µM | [2] 88.4 µM | [4] 56.8 µM and 51.5 µM | [7] 30.3 µM and 38.9 µM | [8] 100 µM and 59 µM and 41.8 µM
inactive: [2] | [3] | [4] | [5] | [6] | [9] | [10]

C=CC(=O)NCNC(=O)C=C
inactive: [1] | [2] | [4] | [7] | [8]

CCCCCCOC(=O)c1ccccc1C(=O)OCCCCCC
inactive: [1] | [2] | [3] | [4]
active: [7] 14.6 µM | [8] 12.9 µM | [9] 4.17 µM

O=C(O)C(F)(F)C(F)(F)C(F)(F)C(F)(F)C(F)(F)F
inactive: [1] | [3] | [4] | [6] | [7] | [8] | [9]
active: [2] 36.7 µM and 70.9 µM

Cc1ccccc1CO[C@@H]1C[C@@]2(C(C)C)CC[C@]1(C)O2
active: [8] 32.3 µM | [9] 5.24 µM
inactive: [1] | [3] | [4] | [5] | [6] | [7] | [10]

N#Cc1ccc(N(CC(N)=O)CC(F)(F)F)cc1C(F)(F)F
inactive: [1] | [4] | [5] | [7] | [8] | [9] | [10]

Oc1ccc(Cl)cc1Cl
inactive: [1] | [2] | [4] | [7] | [8]

CO/C=C(/C(=O)OC)c1ccccc1COc1cccc(C(F)(F)F)n1
active: [1] 16.5 µM | [7] 1.82 µM | [8] 5.74 µM | [9] 0.264 µM
inactive: [4] | [10]

Reference: PubChem BioAssay (EPA / NIEHS)
